The record followed here is the supplement of paper PMC6555819.

In the experiment the test system is VDR:RXRa (NR concentration 270 nM, RXRa partner concentration 90 nM). The experiment in a line: PBM binding z-score (relative to random genomic background probes); higher = stronger binding; sequences stand for … in GC…GCGATTGACAGCGTAGAATGAAGG
How it is done:
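Protein-binding microarray (Agilent 4x180K custom design, double-stranded 60-nt probes: 5' GC cap, 34-nt variable region, 24-nt constant primer region; full probe sequence given). Purified or IVT nuclear receptor:RXRα heterodimers (3:1 NR:RXRα, mostly 270:90 nM) or homodimers were incubated for 1 h in PBS with 2% milk and no ligand, then detected with Alexa488 antibodies. Fluorescence from o1-orientation probes (~5 replicates averaged) was converted to z-scores against 500 random hg19 background probes. Variable regions are seed direct-repeat (DR0–DR5) sites, all their single-nucleotide variants and half-site ablations.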
The sequence AGAATGAGGTTATATGTAGATCAGGGAAGAAAGT returned a PBM binding z-score of 1.43.

In turn, TCTCGGAGTACACGAAGGTCAGAGCTTTCCAGAG had a PBM binding z-score of 2.27.

In the case of TCGAGTAGGCTAGGGGCATTCAGAATGGCGTCGA, the PBM binding z-score is -0.094.

For AGAACGAGGGCACGCTGAGTTCATAGCAGAGTAG, the PBM binding z-score was 6.39.

For TCTTGTAGATCAACAGGAGATTAAGAAAGATCGA, the PBM binding z-score is 0.136.

On to GCTAGTTGGTCAGTAAAAGGTCAGACACCGGTCG, for which the PBM binding z-score is 2.38.

Sequence GATACAGGGTCAGCCAGAGGCCAGAGTATGGAAA yielded a PBM binding z-score of 3.64.

The sequence GCTTGTAGCTCAAGGTTAAGAAAGACTAAGCTAA had a PBM binding z-score of -0.0239.

Consider TGTCAAAATTCAAAGGTAACGTAAGTATCCACAC, for which the PBM binding z-score worked out at 0.436.

TCTAGTCGGTCACGGAGGTCACACACGACGGGTA showed a PBM binding z-score of 6.56.

AATGCAGGGTCACTAGGCCAGAGTAGGTACGAAT came in with a PBM binding z-score of 4.04.

In the case of ACTTACGGGTCAACGAGGTTACAGCACGCGTATA, the PBM binding z-score was determined as 7.79.

In the case of CTCGAAGGGTCGTGCTCAGGTGAGTATACCAAAC, the PBM binding z-score was 1.59.

Take TCTATTAGTTGATTAGGGCAACCGCAACAGCGGA: the PBM binding z-score was 0.526.

GCTGCTGGGTCAGGTTGGTCAGCTAACGGGTACG registered a PBM binding z-score of 0.554.

Take TCGAGTAGGTTAGTCGTGGCATTCAGCCAACATA: the PBM binding z-score was -0.0269.

ATCTCTAGGTAAGACTCAGTTCAGTGGAGAACGC had a PBM binding z-score of 0.529.

In turn, TCAGACAGGTGGAGGTAACTCAGGTACGCAGTCG returned a PBM binding z-score of 0.574.

Sequence CCGACTGGGGCAGAAAGGATACCATACCATCCGG returned a PBM binding z-score of -0.772.

Sequence GCTTACGGGTCACAGGTTATAGCATGAATAGAAT showed a PBM binding z-score of 3.9.

In turn, GCATATAGGTAATACAAGGTGAGAGTCCGATTGT came in with a PBM binding z-score of 0.351.

In turn, CCAGCCAGGTGAAAGGTAACTCAGTCTGGTACGC displayed a PBM binding z-score of 0.288.

TCTTGTAGATCAAGCAGGCTAAGAAAGCCTGAGT showed a PBM binding z-score of -0.214.

TCATATAGGTGAATGCTAGGTGAAAGTCCGATCT displayed a PBM binding z-score of 0.699.

As for CCTTACGGGTCAAGGTCATAGCACGGGTGGTACG, the PBM binding z-score was 5.14.

The sequence GATACAGGGTCAAAGCCAGAGTACGCGTATTGAT gave a PBM binding z-score of 4.5.

Regarding CCAGACAGGTGACAGGTAACTCAGTCTGGTACGC, the PBM binding z-score is -0.206.

For CCGTACGGGTCACGAGGTTATAGCACGACGAGCG, the PBM binding z-score worked out at 5.23.

ACTATTAGTTGACTTAGGGAAACCGATACGACGC returned a PBM binding z-score of 0.0698.

With GCGACTGGGGCATCAGCAGGTTACGATAACTTAA, the PBM binding z-score worked out at 0.0769.

Sequence TAGCCTAGGTCATTCAGGGGACAGTATAGAAAGC gave a PBM binding z-score of 3.56.

GCTAGCACGCCATTTGGGTCACTCAATGACGGGC showed a PBM binding z-score of -0.0776.

In the case of ACAGACAGGTTAGTGAAGGTAACTCAGCTGGACG, the PBM binding z-score is -0.0325.

Regarding GCGACTGGGGCAAAGCAGGTTATCATAAGGTTGG, the PBM binding z-score stood at 0.334.

Consider TCTTGGAGATCAAGCAGGTTAAGAAAGCCTGAGT, for which the PBM binding z-score was determined as 1.04.

GCTGGGAGGACAAGGTCAGAGCTTTGTCCGTAGA had a PBM binding z-score of 1.4.

As to CCTACTGGGCCATTCATAGGTCATTGATCATATG, the PBM binding z-score stood at 1.24.

The sequence TAGCCAAGGTCATGGGCCAGTATACCACGCGAAC returned a PBM binding z-score of 4.51.

Sequence TGAATGAGGTTATAAGATCAGGGAACGTTGCAAA had a PBM binding z-score of 0.749.

As to CCGACTGGGGCAGAAAGGTTTCCATACCATCCGG, the PBM binding z-score was -0.642.
